From the supplement of paper PMC12645437, “Orthogonal IMiD-Degron Pairs Induce Selective Protein Degradation in Cells” (ACS Chemical Biology, 2025)
Over roughly 8,300 sequences, “log2 fold change of degron read counts, EGFP-low vs EGFP+ sorted cells (limma voom), compound-induced degradation” has its median near -1.1; the highest 2% begin near 3.2. Shown is part of a subset that was picked to be rich in the highest values.

T1: CRBN, Q96SW2
T1 chain: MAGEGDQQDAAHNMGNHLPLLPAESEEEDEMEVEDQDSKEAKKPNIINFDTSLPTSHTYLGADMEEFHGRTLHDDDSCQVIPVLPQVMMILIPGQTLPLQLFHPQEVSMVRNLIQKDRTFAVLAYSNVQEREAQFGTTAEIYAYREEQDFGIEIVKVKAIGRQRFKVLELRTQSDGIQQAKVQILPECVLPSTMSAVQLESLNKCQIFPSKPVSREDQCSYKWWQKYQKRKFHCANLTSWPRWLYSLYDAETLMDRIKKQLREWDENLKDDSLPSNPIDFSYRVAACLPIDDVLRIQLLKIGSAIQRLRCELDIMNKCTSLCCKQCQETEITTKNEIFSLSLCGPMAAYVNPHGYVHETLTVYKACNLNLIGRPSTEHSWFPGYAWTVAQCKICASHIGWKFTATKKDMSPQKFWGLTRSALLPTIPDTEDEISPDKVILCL


Biological target: T1, CRBN, Q96SW2
Test: log2 fold change of degron read counts, EGFP-low vs EGFP+ sorted cells (limma voom), compound-induced degradation; higher = more compound-induced degradation of the degron-EGFP fusion; degrons are variants of IKZF1/3 zinc finger 2; compound dose not given here
Details: Jurkat, 18 h
[1] = compound: compound 19 (5-tert-butyl-thalidomide)
[2] = compound: compound 22 (5-morpholino-thalidomide)
[3] = compound: compound 33 (diphenyl IMiD analogue)
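Note: pooled lentiviral library of zinc finger degron-EGFP fusions in mCherry-positive Jurkat cells, FACS-sorted after compound exposure, with degron abundance counted by next-generation sequencing.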

Sequence | log2 fold change of degron read counts [1] | log2 fold change of degron read counts [2] | log2 fold change of degron read counts [3] | log2 fold change of degron read counts (compound: thalidomide)
LGCEICGFFCTQKGNLLRHIKL [46L_47G_49E_50I_52G_53F_54F_55C_67L_, Q9UKT9] | 1.15 | 0.461 | 0.628 | 0.198
FICEQCGAEFTQKGNLLRHIKL [46F_47I_49E_50Q_52G_53A_54E_55F_67L_, Q9UKT9] | -2.28 | -1.92 | -1.09 | -0.382
FMCSVCGHPFTQKGNLLRHIKL [46F_47M_49S_50V_52G_53H_54P_55F_67L_, Q9UKT9] | -2.27 | -1.78 | -1.3 | -1.51
LLCNQCGFMCTQKGNLLRHIKL [46L_47L_49N_50Q_52G_53F_54M_55C_67L_, Q9UKT9] | -1.85 | -1.98 | -1.61 | -1.33
FYCDQCGAYFTQKGNLLRHIKL [46F_47Y_49D_50Q_52G_53A_54Y_55F_67L_, Q9UKT9] | -0.745 | -1.31 | -1.38 | -2.23
FDCNQCGHQFTQKGNLLRHIKL [46F_47D_49N_50Q_52G_53H_54Q_55F_67L_, Q9UKT9] | -2.63 | -3.11 | -2.64 | -2.65
FSCEICGAHFTQKGNLLRHIKL [46F_47S_49E_50I_52G_53A_54H_55F_67L_, Q9UKT9] | 2.47 | 0.831 | 0.776 | 0.206
FDCEICGAHFTQKGNLLRHIKL [46F_47D_49E_50I_52G_53A_54H_55F_67L_, Q9UKT9] | 3.28 | 0.822 | -0.326 | 1.02
FVCEICGAHFTQKGNLLRHIKL [46F_47V_49E_50I_52G_53A_54H_55F_67L_, Q9UKT9] | 0.302 | 1.59 | 1.49 | 1.95
FVCEICGRHFTQKGNLLRHIKL [46F_47V_49E_50I_52G_53R_54H_55F_67L_, Q9UKT9] | -2.45 | -1.78 | -2.13 | -0.209
FTCEICGHLFTQKGNLLRHIKL [46F_47T_49E_50I_52G_53H_54L_55F_67L_, Q9UKT9] | -2.72 | -3.75 | -2.61 | -2.41
FYCPICGHCFTQKGNLLRHIKL [46F_47Y_49P_50I_52G_53H_54C_55F_67L_, Q9UKT9] | -1.24 | -1.33 | -0.382 | -1.61
FVCPVCGANFTQKGNLLRHIKL [46F_47V_49P_50V_52G_53A_54N_55F_67L_, Q9UKT9] | -0.407 | 2.43 | 1.69 | 2.77
FWCPVCGANFTQKGNLLRHIKL [46F_47W_49P_50V_52G_53A_54N_55F_67L_, Q9UKT9] | 3.05 | 3.85 | 2.12 | 1.69
FECNICGANFTQKGNLLRHIKL [46F_47E_49N_50I_52G_53A_54N_55F_67L_, Q9UKT9] | -1.93 | -1.27 | 1.75 | 2.22
FWCNICGANFTQKGNLLRHIKL [46F_47W_49N_50I_52G_53A_54N_55F_67L_, Q9UKT9] | 2.27 | 3.62 | 1.88 | 0.44
FLCPVCGANFTQKGNLLRHIKL [46F_47L_49P_50V_52G_53A_54N_55F_67L_, Q9UKT9] | -0.132 | 0.243 | 1.67 | 1.54
FNCPVCGANFTQKGNLLRHIKL [46F_47N_49P_50V_52G_53A_54N_55F_67L_, Q9UKT9] | 1.79 | 0.637 | 0.771 | 0.306
FECPVCGANFTQKGNLLRHIKL [46F_47E_49P_50V_52G_53A_54N_55F_67L_, Q9UKT9] | -0.535 | -0.523 | 2.7 | 3.16
FQCPVCGANFTQKGNLLRHIKL [46F_47Q_49P_50V_52G_53A_54N_55F_67L_, Q9UKT9] | 0.19 | 2.02 | 1.9 | 3.48
FYCPVCGANFTQKGNLLRHIKL [46F_47Y_49P_50V_52G_53A_54N_55F_67L_, Q9UKT9] | 2.82 | 3.69 | 2.32 | 1.3
FYCNICGANFTQKGNLLRHIKL [46F_47Y_49N_50I_52G_53A_54N_55F_67L_, Q9UKT9] | 1.69 | 2.89 | 1.33 | 0.00754
FSCPVCGANFTQKGNLLRHIKL [46F_47S_49P_50V_52G_53A_54N_55F_67L_, Q9UKT9] | 1.92 | 1.29 | 1.78 | 0.865
FMCPVCGANFTQKGNLLRHIKL [46F_47M_49P_50V_52G_53A_54N_55F_67L_, Q9UKT9] | -0.564 | 1.22 | 2.92 | 1.69
FKCDVCGADFTQKGNLLRHIKL [46F_47K_49D_50V_52G_53A_54D_55F_67L_, Q9UKT9] | -2.97 | -3.35 | -3.54 | -2.81
FFCEICGRYFTQKGNLLRHIKL [46F_47F_49E_50I_52G_53R_54Y_55F_67L_, Q9UKT9] | 0.941 | 0.578 | -0.864 | -0.888
FKCNQCGRGFTQKGNLLRHIKL [46F_47K_49N_50Q_52G_53R_54G_55F_67L_, Q9UKT9] | -2.31 | -2.82 | -2.99 | -2.64
FSCDQCGAAFTQKGNLLRHIKL [46F_47S_49D_50Q_52G_53A_54A_55F_67L_, Q9UKT9] | -0.624 | -1.35 | 0.123 | -2.08
